FBW7 activator: human FBW7 E3 ligase activation, primary screen; AlphaScreen FBW7–phospho-cyclin E peptide binding, activator screen; 0.13% of 650,000 active; Q969H0; AID 1259310; normalized activity (activation), % at 26.1 µM; in the data active means normalized activity above about 1.9%;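 further: purified mutant Fbw7 with reduced substrate affinity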
Target sequence (Q969H0 whole entry, looked up): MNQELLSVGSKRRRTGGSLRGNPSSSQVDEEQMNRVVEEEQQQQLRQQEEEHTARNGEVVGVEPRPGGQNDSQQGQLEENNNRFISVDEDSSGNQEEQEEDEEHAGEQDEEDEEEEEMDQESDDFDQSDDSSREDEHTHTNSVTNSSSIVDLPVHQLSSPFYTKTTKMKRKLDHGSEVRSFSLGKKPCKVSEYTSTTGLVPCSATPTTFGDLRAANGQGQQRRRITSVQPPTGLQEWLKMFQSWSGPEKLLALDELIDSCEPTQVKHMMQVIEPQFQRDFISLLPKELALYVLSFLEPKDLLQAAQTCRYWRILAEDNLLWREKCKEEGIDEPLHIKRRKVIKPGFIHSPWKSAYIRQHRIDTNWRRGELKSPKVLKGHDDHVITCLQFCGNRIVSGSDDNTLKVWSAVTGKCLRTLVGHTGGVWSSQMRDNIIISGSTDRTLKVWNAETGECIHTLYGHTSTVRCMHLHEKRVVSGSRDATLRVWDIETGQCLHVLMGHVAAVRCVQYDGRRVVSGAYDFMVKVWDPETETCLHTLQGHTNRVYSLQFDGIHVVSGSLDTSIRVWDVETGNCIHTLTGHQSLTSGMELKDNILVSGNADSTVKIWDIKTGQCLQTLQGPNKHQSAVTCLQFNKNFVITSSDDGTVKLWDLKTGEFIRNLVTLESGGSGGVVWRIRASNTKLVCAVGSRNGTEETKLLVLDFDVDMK
MITF inh: blocks human microphthalmia-associated transcription factor | O75030 | inhibition, % at 2.6 µM | AID 1259374 | AlphaScreen MITF homodimerization, bead proximity signal | 0.91% of 650,000 active; in the data active means inhibition above about 50%;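 further: 0% = vehicle wells with protein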
GPR151 activ: activators of human GPR151; Q8TDV0; PathHunter beta-arrestin GPR151 cells, luminescence; activation, % at 11.2 µM; 1% of 650,000 active; AID 1508602; in the data active means activation above about 4.9%;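 further: 0% = median of compound wells and 100% = cells with positive control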
TEAD-YAP block: TEAD-YAP interaction inhibition; HEK-TIYL cells, TEAD-Gal4/YAP UAS-luciferase luminescence; inhibition, % at 9.12 µM; 1.4% of 640,000 active; AID 1259422; in the data active means inhibition above about 32%;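 further: 0% = median of test compound wells and 100% = reference inhibitor wells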
MITF confirm: confirmation of human MITF inhibitors. inhibition, % at 2.6 µM. AlphaScreen MITF homodimerization, biotin/His-MITF beads. shares compounds with MITF inh. 16% of 4,700 active;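 active means inhibition above a cutoff derived from the DMSO control wells, cut at about 28% in these data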;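 further: 0% = MITF dimer wells with DMSO only; inhibitors lower the bead chemiluminescence by keeping MITF from dimerizing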
AlphaScreen DR: optically interferes with AlphaScreen signal in dose response | shares compounds with MITF inh | AlphaScreen optical interference counterscreen, cell-free | IC50, µM | 6% of 480 active | AID 1259373; call rule not given here
AS interf ctr: AlphaScreen optical interference, counter-screen. shares compounds with MITF inh. LysRS AlphaScreen counterscreen, signal interference, triplicate. inhibition, % at 2.6 µM. 7.6% of 4,700 active. AID 1259376;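 active means inhibition above a cutoff derived from the DMSO control wells, cut at about 30% in these data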
* = called active by the depositor; . = no result shown. Sampled rows, rich in hits. Any-hit rate of the full collection: about 3.5%.

SMILES	FBW7 activator	MITF inh	GPR151 activ	TEAD-YAP block	MITF confirm	AS interf ctr	others
Cc1ccc(Cn2nnc3c(=O)[nH]c(C4CCCN(C(=O)C(C)(C)C)C4)nc32)cc1 (stereo not drawn)	0	67*	-1	3	1	9
COc1ccc(-c2noc(COc3ccccc3C)n2)cc1OC	0	-8	1	-11	.	.
COc1ccc(OC(C)C(=O)Nc2ccc(C)cc2C)cc1 (stereo not drawn)	0	10	-2	3	.	.
CC(=O)N1CCN(Cc2ccc(Br)s2)CC1	0	-11	-2	4	.	.
COc1cccc(CNc2cccc(C)c2)c1OC	0	78*	3	4	11	5
CCCCn1c(SCc2ccc([N+](=O)[O-])cc2)nc2ccsc2c1=O	0	86*	2	4	-2	1
O=C(/C=C\c1cccc(N2C(=O)C3C4C=CC(C4)C3C2=O)c1)c1ccccc1 (stereo not drawn)	0	24	-1	14	.	.
COc1cccc(CN2CCN(Cc3ccc(OC)c(Br)c3)CC2)c1	0	66*	0	2	13	9
COc1cc(CN2CCN(Cc3ccc4c(c3)OCO4)CC2)c([N+](=O)[O-])cc1OC	0	69*	2	2	17	19
O=CN1CCN(C(=O)COc2ccc(Br)cc2Cl)CC1	0	70*	1	6	1	7
CN1CCN(c2ccccc2NC(=O)c2ccc([N+](=O)[O-])cc2Cl)CC1	1	21	-2	-8	.	.
Cc1ccc(S(=O)(=O)Nc2ccccc2C(=O)Nc2nc(-c3ccc(C)c(C)c3)cs2)cc1	0	10	1	26	.	.
COC(=O)C(=O)Nc1nnc(C2CCCC2)s1	0	79*	-1	2	9	13
CN1CCN(C(=S)Nc2cccc(Cl)c2)CC1	0	14	2	6	.	.
O=C1c2cccc3cccc(c23)C(=O)N1CCS(=O)(=O)OCC(F)(F)F	0	12	0	2	.	.
Cc1ccc(C)n1-c1ccc(N)cc1	0	-2	1	2	.	.
O=C1N[C@@H](COCc2ccccc2)C(=O)N2CCN(C(=O)NC3CCCCC3)C[C@H]12	0	72*	2	-1	68*	-4	AlphaScreen DR=>6.5
Cc1ccc(S(=O)(=O)Cn2nnnc2CN2CCOCC2)cc1	0	64*	-1	-6	10	10
O=S(=O)(Cc1ccccc1)N1CCN(Cc2ccc(Br)cc2)CC1	0	59*	2	1	10	9
COc1cc(OC)c(CN2CCCC(CO)C2)cc1Br (stereo not drawn)	0	55*	0	5	1	6
Clc1cccc(CN2CCN(Cc3ccccn3)CC2)c1	0	70*	2	2	22	17
O=C(/C=C/c1ccc(-c2cccc(C(F)(F)F)c2)o1)c1ccco1	0	78*	3	-11	70*	29	AlphaScreen DR=>6.6
O=c1[nH]nc2c3ccc(Cl)cc3ncn12	0	-3	3	-11	.	.
CCCCC(CC)CNCC(O)COCc1ccc(OC)c(OC)c1 (stereo not drawn)	0	65*	-1	4	21	27
Nc1cccc2c1C(=O)N(c1ccccc1)C2=O	0	52*	0	-6	0	10
SMILES	FBW7 activator	MITF inh	GPR151 activ	TEAD-YAP block	MITF confirm	AS interf ctr	others
c1ccc(-n2cnc3c(NCc4cccnc4)nc(Nc4ccc(N5CCOCC5)cc4)nc32)cc1	0	6	1	29	.	.
COc1cccc(CN2CCN(C3CCC(C)CC3)CC2)c1 (stereo not drawn)	0	70*	0	-8	-5	-2
COC(=O)C(C(=O)OC)=C(/C=C/N(C)C)N(C)C	0	74*	0	-5	13	16
CN1CCN(CCOCCOc2ccc(Cl)c(Cl)c2)CC1	0	57*	-1	10	-1	0
CC1(C)CC(=O)C(/C=N/Nc2n[nH]c(=O)[nH]c2=O)=C(O)C1	-1	95*	-1	-15	34*	98*
O=C(NCC(O)C(=O)N1CCOCC1)c1cccc(Nc2ccc3[nH]ncc3c2)n1 (stereo not drawn)	0	57*	0	8	62*	7	AlphaScreen DR=>6.5
NC(=O)COC(=O)c1cc2c(s1)CCC2	0	62*	1	10	60*	15	AlphaScreen DR=>6.9
CCN1CCN(C(=O)C2CCN(c3nc4c(C)cc(C)cc4s3)CC2)CC1	0	15	-1	4	.	.
CN(C)S(=O)(=O)c1cccc(C(=O)NC(=S)N(CCC#N)Cc2cccnc2)c1	0	13	0	10	.	.
Cc1cncc2c(S(=O)(=O)N3CCCN(C(=O)CN)C[C@@H]3C)cccc12	0	11	3	-7	.	.
COc1cccc(CN2CCN(Cc3cccc(Cl)c3)CC2)c1OC	0	73*	1	8	4	15
O=C(N/N=C/c1c(O)ccc2ccccc12)c1c[nH]c2ccccc12	0	7	3	8	.	.
CCn1c(C)cc(/C=C2\NC(=O)N(CC(=O)Nc3ccccc3)C2=O)c1C	0	19	-1	-3	.	.
CCn1c(=S)sc2c(=O)n(-c3ccccc3)c(SCC(=O)Nc3cccc(OC)c3)nc21	0	11	-1	7	.	.
CCOC(=O)C(=O)Cc1ccc2ccccc2n1	0	53*	-1	-3	5	-6
CCOC(=O)c1sc2ncn(Cc3ccc(Cl)cc3)c(=O)c2c1C	0	9	1	8	.	.
O=C1c2[nH]nc(-c3ccccc3O)c2C(c2cccc(O)c2)N1CC1CCCO1 (stereo not drawn)	0	-3	0	2	.	.
C=CCc1cc(OC)ccc1OCCCCn1cncn1	0	76*	-1	5	-20	0
Cc1nn(C(C)C(=O)NCC2CCCO2)c(=O)c2c1sc1ccccc12 (stereo not drawn)	-1	-10	0	-7	.	.
COc1ccc(-c2noc(COc3ccc(C)cc3Br)n2)cc1	0	-6	-1	-8	.	.
CN1CCN(CC(=O)Nc2c3c(nc4c2CCC4)CCCC3)CC1	0	74*	-1	3	4	4
N#C/C(=C\c1nn(CCO)c(N)c1C#N)c1ccco1	0	46	0	-5	.	.
CS(=O)(=O)N(CC(=O)Nc1c(F)cccc1F)c1ccc(Oc2ccccc2)cc1	0	60*	0	-4	10	17
CCOC(=O)COc1ccc2c(C)c(-c3ccccc3)c(=O)oc2c1	0	2	-2	0	.	.

Source: PubChem (The Scripps Research Institute Molecular Screening Center)
